This passage reports outcome and AC50 results from PubChem BioAssay (EPA / NIEHS).

Active and inactive are the calls of the source. How the source made its calls: active means hit-call score of the fitted dose curve at least 0.9, where 1 is the maximum; inactive means score below 0.9.

The assay can be described thus: ATG_RORE_CIS: Attagene CIS-FACTORIAL HepG2 Assay for human RAR-related Orphan Receptor Element (RORE) (AID 2282959). The note with it: HepG2 Attagene cis-factorial RORE reporter, mRNA; actives raise or lower the signal. As for the experimental part: ATG_CIS is a cell-based, multiplexed-readout assay that uses HepG2, a human liver cell line, with measurements taken at 24 hours after chemical dosing in a 24-well plate.ATG_RORE_CIS is one of 52 assay component(s) measured or calculated from the ATG_CIS assay. It is designed to make measurements of mRNA induction, a form of inducible reporter, as detected with fluorescence intensity signals by Reverse transcription polymerase chain reaction (RT-PCR) and Capillary electrophoresis technology.Data from the assay component ATG_RORE_CIS was analyzed into 1 assay endpoint. This assay endpoint, ATG_RORE_CIS, was analyzed with bidirectional fitting relative to DMSO as the negative control and baseline of activity. Using a type of inducible reporter, measures of mRNA for gain or loss-of-signal activity can be used to understand the reporter gene at the transcription factor-level as they relate to the gene RORA and RORB and RORC. Furthermore, this assay endpoint can be referred to as a primary readout, because this assay has produced multiple assay endpoints where this one serves a reporter gene function. To generalize the intended target to other relatable targets, this assay endpoint is annotated to the nuclear receptor intended target family, where the subfamily is orphan.
Human liver HepG2 cells are transiently transfected with multiple reporter transcription units (MRTUs) in 6-well plates using FuGene 6 reagent (Roche; 3 ml FuGene/1 mg DNA). The MRTU constructs are regulated by a cis-regulating element (promoter). […] A major difference between the CIS and TRANS system is that in CIS activities of endogenous TFs are measured, whereas the TRANS assay evaluates changes in activities of exogenous, chimeric NR-Gal4 proteins. […] At the end of 24 hour incubation, total RNA was isolated using TriZol reagent (Invitrogen). The isolated RNA is then reverse-transcribed using oligo(dT) primer and Mo-MLV reverse transcriptase (Invitrogen) with DNAse I (Ambion) treatment for 30 min. The one-tenth of the produced cDNA was amplified by PCR using Taq DNA polymerase (Invitrogen) and two reporter sequence-specific primers. The PCR products were fluorescently labeled by primer extension with 6-arboxyfluorescein (6-FAM) 5'-labeled reporter sequence-specific primer (2 min at 95 C, 20 s at 68 C and 10 min at 72 C) and these products were digested with 5U of HpaI (New England Biolabs) for 2h at 37 C. The fragments were purified using Qiaquick PCR columns (Qiagen), analyzed on an ABI 3130xL genetic analyzer (Applied Biosystems) with peak positions identified by using a set of X-rhodamine (ROX)-labeled MapMarker1000 molecular weight standards (BioVentures). The raw capillary electrophoresis data was processed using Attagraph software (Attagene).
For the compound `CC1C2CC(CC2C2CCCC(O)C2)C1(C)C` (stereo not given), the result was inactive.
Regarding `COC(=O)c1ccc(C)cc1C1=NC(C)(C(C)C)C(=O)N1` (stereo not given) (tested in a mixture with another compound), the compound was classed as inactive.
Regarding `C=C(C)[C@H]1CC=C(C)C(=O)C1`, the compound was called inactive.
With `Cc1c(Cl)cccc1[N+](=O)[O-]`, the call was inactive.
The same measure, in the same setting: the result for `CC(=O)O[C@@H]1CC2CCC1(C)C2(C)C` (stereo not given in full) reads “inactive”; that for `COC(CC(C)CCCC(C)(C)O)OC` (stereo not given), “inactive”.
For the compound `CCC(C)c1cc([N+](=O)[O-])cc([N+](=O)[O-])c1OC(=O)OC(C)C` (stereo not given), the outcome was inactive.
As for `O=C(O)CNc1ccccc1`, the compound was called inactive.
Still for that read-out and setting: the result for `CC(=O)C(C)O` (stereo not given) reads “inactive”; that for `Cc1ccc(OC(=O)c2ccccc2O)cc1`, “inactive”.
As to `Cc1ncc([N+](=O)[O-])n1CCO`, the compound was classed as inactive.
Turning to `Cc1cc(=O)oc2cc(N(C)C)ccc12`, the outcome was inactive.
Consider `O=C(O)c1cccnc1C(=O)O`, for which the result was inactive.
With `CCOc1ccc(NC(=O)CC(C)O)cc1` (stereo not given), the outcome was inactive.
With `C[N+](C)(C)CCCCCC[N+](C)(C)C`, the outcome was inactive.
As for `FC(F)(F)COCC(F)(F)F`, the call was inactive.
One may read the AC50 as the midpoint of the concentration-response curve, whichever way the signal moves. As to `COc1ccc(N=Nc2cc(C)c(N=Nc3ccc(S(=O)(=O)O)cc3)cc2OC)cc1`, the concentration at half-maximal activity (AC50) was 8.45 µM (active).
Consider `COc1ccc(COC(C)=O)cc1`, for which the result was inactive.
With `Oc1ccc2cc(SSc3ccc4cc(O)ccc4c3)ccc2c1`, the AC50 was 33.5 µM (active).
Take `CN(C)C(=S)SC(=S)N(C)C`: the result was inactive.
For `CCCCC(CC)(CO)CO`, the compound was called inactive.
Turning to `O=C1OC[C@H](Cc2cccc(O)c2)[C@H]1Cc1cccc(O)c1`, the call was inactive.
Regarding `O=C1OC(=O)c2c(Cl)c(Cl)c(Cl)c(Cl)c21`, the compound was classed as inactive.
`CC1(C)O[C@@H]2C[C@H]3[C@@H]4CCC5=CC(=O)C=C[C@]5(C)[C@@]4(F)[C@@H](O)C[C@]3(C)[C@]2(C(=O)CO)O1`: the outcome was inactive.
As to `[Cl][Au]([Cl])[Cl]`, the result was inactive.
Regarding `CCOC(=O)COC(=O)c1cc(Oc2ccc(C(F)(F)F)cc2Cl)ccc1[N+](=O)[O-]`, the concentration at half-maximal activity (AC50) is 34.3 µM (active).
`O=c1[nH]c(=O)c2cn[nH]c2[nH]1`: the outcome was inactive.
As for `COC(C)(C)CCO`, the call was inactive.
For the compound `CC(C)OCCO`, the result was inactive.
Consider `CC1(C)C(=O)N(Cl)C(=O)N1Br`, for which the compound was called inactive.
As to `O=C(Nc1ccc2c(O)c(N=Nc3ccc(N=Nc4ccc(S(=O)(=O)O)cc4)cc3)c(S(=O)(=O)O)cc2c1)c1ccccc1`, the call was inactive.
`O=CCc1ccccc1`: the call was inactive.
Take `C=COCCOCCOC=C`: the result was inactive.
For the compound `C=C(C)C(=O)OCC(CC)(COC(=O)C(=C)C)COC(=O)C(=C)C`, the outcome was inactive.
As for `Cc1cc(CCC(=O)OCCOCCOCCOC(=O)CCc2cc(C)c(O)c(C(C)(C)C)c2)cc(C(C)(C)C)c1O`, the call was inactive.
For the compound `O=C(O)c1cc(C(=O)O)cc([N+](=O)[O-])c1`, the result was inactive.
On the same count and under the same terms, the value for `CCc1cc(C(C)(C)C)c(O)c(C(C)(C)C)c1` was “inactive”.
On to `C[C@H](CCC(=O)NCC(=O)O)[C@H]1CC[C@H]2[C@@H]3[C@H](O)C[C@@H]4C[C@H](O)CC[C@]4(C)[C@H]3C[C@H](O)[C@]12C`, for which the compound was classed as inactive.
Same read-out and setting: the value for `COCCOCCOCCO` was “inactive”.
Take `c1ccc2cc(Nc3ccc(Nc4ccc5ccccc5c4)cc3)ccc2c1`: the AC50 is 5.31 µM (active).
